“And” between values parts separate entries of the source, which are not always exact repeats. Equal entries are not always repeated. About 2,000 (36%) of roughly 5,500 compounds were called active. Not shown: some 18% with an inconclusive outcome. No stated cut-off is given here; in the data, active means normalized growth mostly below about 0.91 (no sharp cut-off); inconclusive means no clear call, values can overlap the other calls; inactive means mostly above about 0.92. Some of the results follow.
Test: chemical genetic growth profiling, strain panel (AID 1159580);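 further: tested at 20 µM; growth read once vehicle control cultures reached saturation at 30 °C; 1 = growth at the plate median or of vehicle wells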
Details: S. cerevisiae deletion strains, growth OD
[1] = locus YNL153C, strain GIM3, stronger effect = lower value
[2] = locus YPL055C, strain LGE1, stronger effect = lower value

Measured: normalized growth

CN1CCC2(CCN3CCc4c(oc5ccccc45)C3C2)N(C)C1=O (centres undefined)
inactive: locus YAL013W, strain DEP1, stronger effect = lower value 1.02 | locus YAL040C, strain CLN3, stronger effect = lower value 1 | locus YCL061C, strain MRC1 (second series), stronger effect = lower value 1 | locus YDR150W, strain NUM1, stronger effect = lower value 0.996 | locus YDR363W, strain ESC2, stronger effect = lower value 1.02 | locus YER002W, strain NOP16, stronger effect = lower value 1.01 | locus YMR263W, strain SAP30, stronger effect = lower value 1 | [1] 1 | locus YNL175C, strain NOP13, stronger effect = lower value 1 | locus YNL197C, strain WHI3, stronger effect = lower value 1.01 | locus YNL224C, strain SQS1, stronger effect = lower value 1.01 | locus YOR083W, strain WHI5 (second series), stronger effect = lower value 1.02 | [2] 1

CCOC(=O)c1c(C)cc(O)cc1O
inactive: locus YAL021C, strain ccr4, stronger effect = lower value 0.924 | locus YAL026C, strain drs2, stronger effect = lower value 0.946 | locus YBL061C, strain skt5, stronger effect = lower value 0.94 | locus YBR021W, strain FUR4, stronger effect = lower value 1.01 | locus YBR023C, strain chs3, stronger effect = lower value 0.922 | locus YBR171W, strain sec66, stronger effect = lower value 0.904 | locus YBR229C, strain ROT2, stronger effect = lower value 0.941 | locus YBR279W, strain paf1, stronger effect = lower value 0.947 | locus YCL016C, strain dcc1, stronger effect = lower value 0.921 | locus YCL029C, strain bik1, stronger effect = lower value 0.92 | locus YCL069W, strain vba3, stronger effect = lower value 0.939 | locus YCR088W, strain abp1, stronger effect = lower value 0.934 | locus YDL005C, strain med2, stronger effect = lower value 0.921 | locus YDL035C, strain GPR1, stronger effect = lower value 0.973 | locus YDL040C, strain nat1, stronger effect = lower value 0.94 | locus YDL074C, strain BRE1, stronger effect = lower value 0.923 | locus YDL101C, strain DUN1, stronger effect = lower value 0.917 | locus YDR069C, strain doa4, stronger effect = lower value 0.916 | locus YDR137W, strain rgp1, stronger effect = lower value 0.905 | locus YDR159W, strain sac3, stronger effect = lower value 0.887 | locus YDR162C, strain NBP2, stronger effect = lower value 0.87 | locus YDR195W, strain ref2 0.981 | locus YDR297W, strain sur2, stronger effect = lower value 0.93 | locus YDR334W, strain swr1, stronger effect = lower value 0.922 | locus YDR335W, strain msn5, stronger effect = lower value 0.935 | locus YDR392W, strain spt3, stronger effect = lower value 0.831 | locus YEL003W, strain gim4, stronger effect = lower value 0.947 | locus YEL037C, strain rad23, stronger effect = lower value 0.937 | locus YEL061C, strain CIN8 (second series), stronger effect = lower value 0.937 | locus YER016W, strain bim1, stronger effect = lower value 0.946 | locus YER111C, strain swi4, stronger effect = lower value 0.937 | locus YER155C, strain BEM2, stronger effect = lower value 0.927 | locus YER167W, strain BCK2, stronger effect = lower value 0.941 | locus YFR010W, strain ubp6, stronger effect = lower value 0.92 | locus YGL167C, strain pmr1, stronger effect = lower value 0.922 | locus YGL173C, strain kem1, stronger effect = lower value 0.928 | locus YGL227W, strain vid30, stronger effect = lower value 0.937 | locus YGL253W, strain hxk2, stronger effect = lower value 0.918 | locus YGR252W, strain gcn5, stronger effect = lower value 0.937 | locus YHR013C, strain ard1, stronger effect = lower value 0.941 | locus YHR030C, strain SLT2, stronger effect = lower value 0.93 | locus YHR079C, strain IRE1, stronger effect = lower value 0.918 | locus YHR129C, strain ARP1, stronger effect = lower value 0.924 | locus YIL066C, strain RNR3, stronger effect = lower value 0.951 | locus YIL073C, strain SPO22, stronger effect = lower value 0.888 | locus YIL125W, strain kgd1, stronger effect = lower value 0.945 | locus YJL092W, strain hpr5, stronger effect = lower value 0.923 | locus YJL115W, strain asf1, stronger effect = lower value 0.939 | locus YJL129C, strain trk1, stronger effect = lower value 0.929 | locus YJL134W, strain LCB3, stronger effect = lower value 0.931 | locus YJL154C, strain vps35, stronger effect = lower value 0.922 | locus YJL166W, strain qcr8, stronger effect = lower value 0.908 | locus YJL187C, strain SWE1 (second series), stronger effect = lower value 0.878 | locus YJL187C, strain SWE1, stronger effect = lower value 0.931 | locus YJR043C, strain POL32, stronger effect = lower value 0.965 | locus YJR066W, strain TOR1, stronger effect = lower value 0.853 | locus YKL009W, strain mrt4, stronger effect = lower value 0.924 | locus YKL160W, strain elf1, stronger effect = lower value 0.911 | locus YKR026C, strain gcn3, stronger effect = lower value 0.929 | locus YKR091W, strain srl3, stronger effect = lower value 0.942 | locus YLL001W, strain dnm1, stronger effect = lower value 0.919 | locus YLL026W, stronger effect = lower value 0.935 | locus YLR027C, strain aat2, stronger effect = lower value 0.93 | locus YLR058C, strain SHM2, stronger effect = lower value 0.906 | locus YLR102C, strain apc9, stronger effect = lower value 0.941 | locus YLR113W, strain HOG1, stronger effect = lower value 0.925 | locus YLR221C, strain rsa3, stronger effect = lower value 0.931 | locus YLR262C, strain YPT6 (second series), stronger effect = lower value 0.857 | locus YLR268W, strain sec22, stronger effect = lower value 0.964 | locus YLR320W, strain mms22, stronger effect = lower value 0.916 | locus YLR342W, strain FKS1, stronger effect = lower value 0.941 | locus YLR357W, strain rsc2, stronger effect = lower value 0.909 | locus YLR384C, strain iki3, stronger effect = lower value 0.937 | locus YML120C, strain ndi1, stronger effect = lower value 0.926 | locus YMR058W, strain fet3, stronger effect = lower value 0.914 | locus YMR125W, strain sto1, stronger effect = lower value 0.907 | locus YMR129W, stronger effect = lower value 0.949 | locus YMR205C, strain PFK2, stronger effect = lower value 0.91 | locus YMR231W, strain pep5, stronger effect = lower value 0.984 | locus YMR307W, strain GAS1, stronger effect = lower value 1.06 | locus YNL067W, strain RPL9B, stronger effect = lower value 0.899 | locus YNL071W, strain lat1, stronger effect = lower value 0.926 | locus YNL128W, strain TEP1, stronger effect = lower value 0.933 | [1] 0.9 | locus YNL183C, strain NPR1, stronger effect = lower value 0.869 | locus YNL209W, strain ssb2, stronger effect = lower value 0.97 | locus YNL298W, strain CLA4, stronger effect = lower value 0.953 | locus YNL322C, strain KRE1 (second series), stronger effect = lower value 0.935 | locus YNR049C, strain mso1, stronger effect = lower value 0.92 | locus YNR052C, strain pop2, stronger effect = lower value 0.949 | locus YOL006C, strain TOP1, stronger effect = lower value 0.578 | locus YOL012C, strain htz1 1.06 | locus YOR061W, strain CKA2, stronger effect = lower value 0.957 | locus YOR070C, strain gyp1, stronger effect = lower value 0.951 | locus YOR080W, strain dia2, stronger effect = lower value 0.942 | locus YOR083W, strain WHI5, stronger effect = lower value 0.89 | locus YOR136W, strain idh2, stronger effect = lower value 0.928 | locus YOR184W, strain ser1, stronger effect = lower value 0.915 | locus YOR231W, strain MKK1, stronger effect = lower value 0.905 | locus YOR290C, strain snf2, stronger effect = lower value 0.88 | locus YPL051W, strain arl3, stronger effect = lower value 0.956 | [2] 0.922 | locus YPL106C, strain sse1, stronger effect = lower value 0.88 | locus YPL240C, strain hsp82, stronger effect = lower value 0.952 | locus YPL256C, strain CLN2, stronger effect = lower value 0.839
active: locus YAL030W, strain snc1, stronger effect = lower value 0.928 | locus YBR009C, strain hhf1, stronger effect = lower value 0.896 | locus YBR231C, strain swc5, stronger effect = lower value 0.897 | locus YCL011C, strain gbp2, stronger effect = lower value 0.891 | locus YDL134C, strain PPH21, stronger effect = lower value 0.874 | locus YDL185W, strain tfp1, stronger effect = lower value 0.896 | locus YDL192W, strain arf1, stronger effect = lower value 0.896 | locus YDR001C, strain nth1, stronger effect = lower value 0.909 | locus YDR101C, strain arx1, stronger effect = lower value 0.915 | locus YDR318W, strain mcm21, stronger effect = lower value 0.893 | locus YDR388W, stronger effect = lower value 0.916 | locus YDR502C, strain sam2, stronger effect = lower value 0.844 | locus YER015W, strain faa2, stronger effect = lower value 0.924 | locus YER110C, stronger effect = lower value 0.882 | locus YER155C, strain BEM2 (second series), stronger effect = lower value 0.857 | locus YGL078C, strain dbp3, stronger effect = lower value 0.912 | locus YGL086W, strain mad1, stronger effect = lower value 0.883 | locus YGL240W, strain doc1, stronger effect = lower value 0.887 | locus YGL248W, strain PDE1, stronger effect = lower value 0.877 | locus YGR135W, strain pre9, stronger effect = lower value 0.823 | locus YHR027C, strain rpn1, stronger effect = lower value 0.917 | locus YHR079C, strain IRE1 (second series), stronger effect = lower value 0.919 | locus YHR094C, strain hxt1, stronger effect = lower value 0.919 | locus YHR142W, strain chs7, stronger effect = lower value 0.866 | locus YHR200W, strain rpn10, stronger effect = lower value 0.864 | locus YIR030C, strain dcg1, stronger effect = lower value 0.913 | locus YJL095W, strain BCK1 (second series), stronger effect = lower value 0.917 | locus YJL164C, strain tpk1, stronger effect = lower value 0.903 | locus YJL168C, strain set2, stronger effect = lower value 0.931 | locus YKL068W, stronger effect = lower value 0.928 | locus YKL085W, strain MDH1 (second series), stronger effect = lower value 0.912 | locus YKL085W, strain MDH1, stronger effect = lower value 0.912 | locus YKR001C, strain vps1, stronger effect = lower value 0.732 | locus YLL041C, strain sdh2, stronger effect = lower value 0.917 | locus YLR039C, strain RIC1, stronger effect = lower value 0.604 | locus YLR258W, strain gsy2, stronger effect = lower value 0.906 | locus YLR262C, strain YPT6, stronger effect = lower value 0.556 | locus YLR330W, strain CHS5, stronger effect = lower value 0.876 | locus YLR370C, strain arc18, stronger effect = lower value 0.895 | locus YLR371W, strain rom2, stronger effect = lower value 0.767 | locus YLR418C, strain cdc73, stronger effect = lower value 0.758 | locus YML016C, strain PPZ1, stronger effect = lower value 0.888 | locus YML032C, strain rad52, stronger effect = lower value 0.897 | locus YML124C, strain tub3, stronger effect = lower value 0.911 | locus YMR078C, strain ctf18, stronger effect = lower value 0.881 | locus YMR223W, strain ubp8, stronger effect = lower value 0.898 | locus YNL233W, strain BNI4, stronger effect = lower value 0.788 | locus YNL248C, strain rpa49, stronger effect = lower value 0.872 | locus YNL250W, strain rad50, stronger effect = lower value 0.862 | locus YNL271C, strain bni1, stronger effect = lower value 0.906 | locus YNL307C, strain MCK1, stronger effect = lower value 0.846 | locus YOL147C, strain pex11, stronger effect = lower value 0.912 | locus YOR001W, strain rrp6, stronger effect = lower value 0.89 | locus YOR069W, strain VPS5, stronger effect = lower value 0.924 | locus YOR106W, strain vam3, stronger effect = lower value 0.855 | locus YOR144C, strain elg1, stronger effect = lower value 0.913 | locus YOR265W, strain rbl2, stronger effect = lower value 0.913 | locus YOR270C, strain vph1, stronger effect = lower value 0.721 | locus YOR316C, strain cot1, stronger effect = lower value 0.917 | locus YPL078C, strain atp4, stronger effect = lower value 0.887 | locus YPR119W, strain clb2, stronger effect = lower value 0.904 | locus YPR141C, strain kar3, stronger effect = lower value 0.901 | locus YPR163C, strain tif3, stronger effect = lower value 0.908 | locus YPR167C, strain met16, stronger effect = lower value 0.891 | strain wtn01, stronger effect = lower value 0.892
0.787 (active) and 0.917 (inactive): locus YJL095W, strain BCK1, stronger effect = lower value

Reference: PubChem BioAssay AID1159580 (chemical genetic matrix, 2015)
